Values joined by “and” are separate entries in the source; they are usually repeats but may differ in a detail not shown here. Equal values may be shown once. Compounds without any hit were thinned out: in the full panel of roughly 79,000, 15% have a hit. Active and inactive are the calls of the source. Cut-off read from the data, not from the text of the source: active = growth inhibition above about 70%; inactive = the rest.
Key:
[1] = NCI Yeast Anticancer Drug Screen. Data for the rad50 strain (AID 155);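 note: 0% = growth of vehicle-only cultures of the same strain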; settings: S. cerevisiae rad50 strain growth inhibition; at 50.0 µM; active compounds read high
Summary of the method: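 Inhibition values express reduced yeast growth in compound-treated cultures relative to vehicle-treated controls.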

[2] = NCI Yeast Anticancer Drug Screen. Data for the mec2-1 strain (AID 157); settings: S. cerevisiae mec2-1 strain, at 50.0 µM, active compounds read high
Summary of the method: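 Using mec2-1 yeast: add compound, measure growth, express inhibition versus vehicle-treated cultures.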

[3] = NCI Yeast Anticancer Drug Screen. Data for the sgs1 mgt1 strain (AID 161);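 note: 0% = growth of cultures given vehicle only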; settings: S. cerevisiae sgs1 mgt1 strain, at 50.0 µM, active compounds read high
Summary of the method: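 Yeast cells carrying a defined DNA-repair defect were exposed to test compounds. Growth inhibition was measured relative to vehicle-treated controls.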

[4] = NCI Yeast Anticancer Drug Screen. Data for the cln2 rad14 strain (AID 165);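 note: 0% = growth equal to vehicle treated cultures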; settings: S. cerevisiae cln2 rad14 strain, at 50.0 µM, active compounds read high
Summary of the method: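 Yeast strain cln2 rad14, bearing defects in cell cycle control and DNA repair, serves as the test system; values reflect growth inhibition compared with vehicle.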

[5] = NCI Yeast Anticancer Drug Screen. Data for the bub3 strain (AID 167); settings: S. cerevisiae bub3 mutant strain, at 50.0 µM, active compounds read high
Summary of the method: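 Steps: expose the mutant yeast strain to compound; grow alongside vehicle-treated cultures; measure growth; express inhibition against the vehicle cultures.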

[6] = NCI Yeast Anticancer Drug Screen. Data for the mlh1 rad18 strain (AID 175); settings: S. cerevisiae mlh1 rad18 strain growth inhibition; at 50.0 µM; active compounds read high
Summary of the method: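 Steps: expose repair-defective yeast to compound; measure growth; express inhibition against vehicle-treated controls.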

Measured: growth inhibition

COc1c2c(nc3ccccc13)-c1cc3c(c(=O)n1C2)COC(=O)C3(O)CC(=O)N1CCOCC1 (stereo not drawn)
inactive: [1] 9.5% | [2] -4.25% | [3] 0.2% | [4] 52.5% | [5] -6.5% | [6] 6.35%

CCN1C[C@]2(COC)[C@H](O)C[C@H](OC)[C@]34C1[C@H]([C@H](OC)[C@H]23)[C@]1(OC(C)=O)[C@H]2[C@@H](OC(=O)c3ccccc3)[C@](O)(C[C@H]24)[C@@H](OC)[C@@H]1O
inactive: [1] 14.6% | [2] -4% | [3] 5.8% | [4] -6.85% | [5] 24.9% | [6] -69.3%

O=P1(O)NP(=O)(O)NP(=O)(O)NP(=O)(O)N1
inactive: [1] -9.45% | [2] 2.9% | [3] -9.8% | [4] -5.45% | [5] -18.1% | [6] -3.95%

C1=[N+]2CCCC2Cc2ccc3ccccc3c21 (stereo not drawn)
inactive: [1] -17.8% | [2] -6.1% | [3] -4.15% | [4] -16.4% | [5] -4.6% | [6] -8.85%

CC(=O)CC(C)=O.CC(=O)CC(C)=O.CC(=O)CC(C)=O.[Sm]
inactive: [1] 53% | [2] 13.8% | [3] 37.1% | [4] 31.9% | [5] 9.1% | [6] 33.8%

CC(Cl)CN1COc2ccc3ccc4c(c3c2C1)CN(CC(C)Cl)CO4 (stereo not drawn)
inactive: [1] 29.1% | [2] 14.4% | [3] 28.4% | [4] -17.9% | [5] 6% | [6] 34.1%

[NH-]C(CO)C(=O)O.[NH-]C(CO)C(=O)O.[Pd+2] (stereo not drawn)
inactive: [1] -8.55% | [2] -3.9% | [3] -6.15% | [4] -7.2% | [5] -5.95% | [6] 15.9%

CC(=O)C(C(C)=O)C(=O)c1ccc([N+](=O)[O-])cc1.[Cr]
inactive: [1] -23.5% | [2] 9.5% | [3] 6.3% | [4] -55.5% | [5] 28.5% | [6] 23.2%

NC(=O)c1ccc([As](=O)(O)O)cc1[N+](=O)[O-]
inactive: [1] -2% | [2] 3.85% | [3] 5.05% | [4] -47.8% | [5] -6.9% | [6] -10.6%

O=[N+]([O-])c1cc(-c2ccc([As](=O)(O)O)cc2)ccc1[As](=O)(O)O
inactive: [1] 2.5% | [2] 4.4% | [3] -40% | [4] 9.5% | [5] -22% | [6] -4.15%

OCC1OC(n2cnc3cc(Cl)c(Cl)cc32)C(O)C1O (stereo not drawn)
inactive: [1] -1.1% | [2] 13.8% | [3] 21.9% | [4] -19.5% | [5] 6.4% | [6] 5%

Cc1nc2ccc(Br)cc2c(=O)n1-c1ccc(N)cc1
inactive: [1] -25.9% | [2] -2.4% | [3] -28.1% | [4] 16.2% | [5] -8.2% | [6] 5.8%

O=P(Cc1ccccc1)(Oc1ccccc1)Oc1ccccc1
active: [1] 89.8% | [3] 82.2% | [6] 74.8%
inactive: [2] 56.5% | [4] 24.8% | [5] 40.1%

c1ccc(-c2ccc[n+](CCC[n+]3cccc(-c4ccccn4)c3)c2)nc1
inactive: [1] 2.9% | [2] 2.45% | [3] -15.2% | [4] -8.45% | [5] -5.75% | [6] 6.25%

Cc1cc(S(=O)(=O)[O-])ccc1-n1nc(C)[c-](N=Nc2cc(S(=O)(=O)[O-])ccc2C(=O)[O-])c1=O.[Cr+3].[Na+].[OH-] (stereo not drawn)
inactive: [1] -19.4% | [2] -30.5% | [3] -11.6% | [4] -35.4% | [5] -16.3% | [6] -17.1%

CC(C)CCC(=O)O[C@H]1CC[C@@]2(C)C(=CC[C@@H]3[C@@H]2CC[C@]2(C)C(=O)CC[C@@H]32)C1
inactive: [1] 26.2% | [2] 8.4% | [3] 11.4% | [4] 17.1% | [5] 1.95% | [6] 23.3%

O=c1cccc2n1CC1CNCC2C1 (stereo not drawn)
inactive: [1] 10.6% | [2] 13.4% | [3] -16.2% | [4] 7.65% | [5] 15.7% | [6] -22.1%

CO/C=C/c1ccc2c(c1)OCO2
inactive: [1] 34.6% | [2] 25.5% | [3] 16.7% | [4] 10.2% | [5] 12.7% | [6] -10.8%

CCC1CN2CCc3cc(OC)c(OC)cc3C2CC1CC1c2cc(OC)c(OC)cc2CCN1C(=O)C(N)Cc1ccccc1 (stereo not drawn)
inactive: [1] -8.25% | [2] -0.5% | [3] -2.3% | [4] -3.05% | [5] -5.05% | [6] 8.5%

COc1cc2c3cc1Oc1c(OC)c(OC)cc4c1C(Cc1ccc(cc1)Oc1cc(ccc1O)CC3N(C)CC2)N(C)CC4 (stereo not drawn)
inactive: [1] -18.4% and 5.95% | [2] -30.8% and -27.1% | [3] -9.65% and -29.5% | [4] 12.7% and -14.9% | [5] -0.55% and -12.1% | [6] -10.6% and -41%

O=P(Nc1ccc(Cl)cc1)(Oc1ccccc1)N(CCCl)CCCl (stereo not drawn)
inactive: [1] 3.75% | [2] -1.55% | [3] -6.75% | [4] -9.4% | [5] -7.95% | [6] 0.9%

COc1ccc(-c2c[se]c(=S)s2)cc1
inactive: [1] 24.1% | [2] 10.8% | [3] -7.35% | [4] -33.5% | [5] 4.2% | [6] 11.3%

CC(NCCO)C(O)c1ccccc1 (stereo not drawn)
inactive: [1] -23.9% | [2] -42.5% | [3] -2.25% | [4] 8.5% | [5] -21.2% | [6] -16.6%

CN1CN(c2ccccc2)C2(CCN(CCc3csc4ccccc34)CC2)C1=O
inactive: [1] 29.9% | [2] 12.2% | [3] 17.8% | [4] 16.9% | [5] 3.5% | [6] 19.4%

C=CCN1CCC23c4c5ccc(O)c4OC2C(=NN=C2CCC4(O)C6Cc7ccc(O)c8c7C4(CCN6CC=C)C2O8)CCC3(O)C1C5 (stereo not drawn)
inactive: [1] 3.4% | [2] 2.5% | [3] 10% | [4] 27.4% | [5] 2.1% | [6] 32.2%

C[N+](C)(C)CC1CCC(C[N+](C)(C)C)C1=NO (stereo not drawn)
inactive: [1] -16.3% | [2] 11.1% | [3] 4.2% | [4] 13.2% | [5] 9.75% | [6] -15.5%

CCOc1ccc(N)cc1
inactive: [1] -4.65% | [2] 10.9% | [3] -6.05% | [4] 5.85% | [5] 0.45% | [6] 8.65%

COC(=O)N/N=C(\C)C(CN(C)C)C(c1ccccc1)c1c(O)c2ccccc2oc1=O (stereo not drawn)
inactive: [1] 35.4% | [2] 28.9% | [3] 47% | [4] 34.6% | [5] 49.4% | [6] 34.1%

CC(C)N(C#N)C(C)C
inactive: [1] 16.6% | [2] -0.75% | [3] 1.85% | [4] 9.6% | [5] 0.25% | [6] 6.25%

CC1(C)N=C(c2ccccc2)C2(c3ccccc3)N1C2(C)C (stereo not drawn)
inactive: [1] -1.8% | [2] 11.3% | [3] 16.8% | [4] -0.3% | [5] 5.6% | [6] -18.1%

CCOP(=O)(OCC)/C(C#N)=C/c1ccccc1OC
inactive: [1] 40.5% | [2] -1.3% | [3] 0.15% | [4] -4.65% | [5] -14.8% | [6] 27.6%

CCOP(=O)(NC(C)C)OCC
inactive: [1] -4.55% | [2] -18.6% | [3] -2.8% | [4] 16.9% | [5] 6.8% | [6] -1.8%

[Cl][Pt+2][Cl].[NH-]c1ccc(Cl)cc1[NH-]
inactive: [1] 9.7% | [2] -11.9% | [3] -3.05% | [4] 8.15% | [5] -11.1% | [6] 7.5%

CC(NC(=O)C(c1ccccc1)c1ccccc1)C(=O)O (stereo not drawn)
inactive: [1] 2.35% | [2] 12.6% | [3] -1.5% | [4] -17.2% | [5] 1.4% | [6] 14.9%

CC1(c2ccccc2)CCC(=O)NC1=O (stereo not drawn)
inactive: [1] 7.2% | [2] 19.6% | [3] 14.6% | [4] 32.5% | [5] 7.85% | [6] 38.6%

O=C(NCCN1CCOCC1)C1(O)N=C(c2ccccc2)c2ccsc2-n2cccc21 (stereo not drawn)
inactive: [1] 51.3% | [2] 30.3% | [3] 64.2% | [4] -6.05% | [5] 27.6% | [6] 36.5%

O=C(O)CP(=O)(O)O
inactive: [1] -19% and 6.2% | [2] -8.25% and 10% | [3] -21.1% and 1.75% | [4] -2.2% and -19.4% | [5] -27.1% and 5.75% | [6] 1.2% and -2.65%

O=C(Nc1ccc(S(=O)(=O)Nc2ccc(N=Nc3ccc(N=Nc4ccccc4)cc3)cc2)cc1)C(N1CC1)(N1CC1)N1CC1
inactive: [1] 30.4% | [2] -9.5% | [3] 3.95% | [4] 9.05% | [5] -3.8% | [6] -7.35%

— PubChem BioAssay (NCI)
